Screen size: about 340,000 compounds; about 4,200 (1.2%) were called active.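 Rule for the calls: active = inhibition above the mean of all tested compounds plus 3 SD (cut at about 24% in these data); inactive = the rest.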 Only a selection was taken, and actives are over-represented in it overall.

Chain of Platelet-activating factor acetylhydrolase IB subunit alpha2 (Homo sapiens) (P68402 whole entry, looked up): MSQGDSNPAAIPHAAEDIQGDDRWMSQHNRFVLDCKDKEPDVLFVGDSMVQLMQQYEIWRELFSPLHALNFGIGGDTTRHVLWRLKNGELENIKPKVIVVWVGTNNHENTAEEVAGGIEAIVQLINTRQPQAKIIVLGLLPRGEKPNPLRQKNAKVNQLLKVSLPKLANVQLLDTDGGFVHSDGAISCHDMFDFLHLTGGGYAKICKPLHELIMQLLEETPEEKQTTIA

This test addresses Platelet-activating factor acetylhydrolase IB subunit alpha2 (Homo sapiens) (UniProt P68402). Kind of test: PAFAH1B2 enzyme inhibitors, primary screen, biochemical, fluorescence polarization, human (AID 492953).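 Note: 0% = enzyme with DMSO and 100% = wells lacking PAFAH1B2.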 The conditions noted are these: recombinant PAFAH1B2, FP-rhodamine activity probe, at 3.39 µM, hits give high values. A general note: Polarisation of emitted light reports the rotation of a fluorescent probe.
Consider `CN(C)CC1CCCCC1OC(=O)c1ccc(Cl)c(Cl)c1` (stereo not given), for which the inhibition (as a rule, the relative decrease from the control value, in per cent) was -0.45% (inactive).
With `c1ccc(CCN2CCC3(CC2)OCCO3)cc1` the figure was 3.22% (inactive); with `O=C(OCCN1CCOCC1)C1(c2ccccc2)CCCC1`, 36.1% (active).
`Cc1ccc(N(C)C(=O)Oc2cccc3ccc(C)nc23)cc1`: the inhibition is 2.03% (inactive).
On to `CCCCCn1c(=O)c(C(=O)Nc2c(C)n(C)n(-c3ccccc3)c2=O)c(O)c2ccccc21`, for which the inhibition is -3.03% (inactive).
With `CC/C(=N\NC(=O)c1ccccc1O)c1c(O)n(Cc2ccccc2)c(=O)[nH]c1=O` the figure was 26.1% (active); with `Cc1ccc(Cn2c(C)c3cnn(CC(=O)N4CCC5(CC4)OCCO5)c(=O)c3c2C)cc1`, 4.99% (inactive).
With `CNC(=O)O/N=C(\N)Cc1csc2ccccc12` the figure was 7.09% (inactive); with `CCC(C)(O)C(=O)OC1C(=O)OC2CC3C(C)=CC(=O)C(O)C3(C)C3C4(O)OCC23C1C(C)C4O` (stereo not given), -0.05% (inactive).
For `O=C1N=c2ccccc2=C/C1=C\c1c(O)[nH]c(=S)[nH]c1=O` the value was 3.53% (inactive); for `CC(C)(C)c1ccc(CN2C(=O)CN=C(c3ccccc3)c3ccccc32)cc1`, 88% (active); for `O=C(CSC1c2ccccc2-c2ccccc21)N/N=C/c1ccccc1`, 8.06% (inactive).
For `O=C(NCC(c1cccnc1)N1CCN(c2ccccc2)CC1)Oc1ccccc1` (stereo not given), the inhibition is 4.28% (inactive).
Consider `CCC(=NCc1ccco1)c1c(O)n(Cc2ccccc2)c(=O)[nH]c1=O`, for which the inhibition is 3.82% (inactive).
For the compound `N[C@@H](Cc1c[nH]c2ccccc12)c1nnc(SCc2c(F)cccc2Cl)o1`, the inhibition is 3.92% (inactive).
Regarding `Nc1ccc(C(=O)N/N=C2/CN3CCC2CC3)cc1`, the inhibition is -0.84% (inactive).
With `Cc1ccc2c(c1)=C/C(=C\c1c(O)[nH]c(=O)[nH]c1=O)C(=O)N=2` the figure was 24.9% (active); with `CCCCCCN=C(CC)c1c(O)n(CCCC)c(=O)[nH]c1=O`, 5.01% (inactive); with `O=C(N/N=C/c1c(O)n(Cc2ccccc2)c(=O)[nH]c1=O)c1ccccc1`, 18.9% (inactive).
`O=c1[nH]c(O)c(C=Nc2cc(F)cc(F)c2)c(=O)[nH]1`: the inhibition is -5.42% (inactive).
`CN(C)CC1Oc2ccccc2OC1(O)c1ccccc1` (stereo not given): the inhibition was 0.51% (inactive).
With `CCOC(=O)C1(c2ccccc2)CCN(CC(O)c2ccc(NC(C)=O)cc2)CC1` (stereo not given), the inhibition is 0.73% (inactive).
With `CNC(=O)O/N=C(\N)Cc1csc2ccc(Cl)cc12` the figure was 71.7% (active); with `CC1=CC(=Cc2sc3ccccc3[n+]2C)C=C(C)O1`, -0.8% (inactive); with `Cc1cccc(OP(=O)(Oc2cccc(C)c2)OC(c2ccccc2)C(F)(F)F)c1` (stereo not given), 10.7% (inactive).

The values above are taken from PubChem BioAssay AID492953 (The Scripps Research Institute Molecular Screening Center, 2010).
